From PubChem BioAssay (NCATS)
Inconclusive results are not listed. Where a call stands in place of a potency, no number is given. Values without a mark were called inactive. Activity calls are given as the source filed them. Calls come from the whole dose curve; as a rule, active = well fitted inhibition curve with a large enough effect; inconclusive = small, poorly fitted or top-dose-only effect; inactive = no such curve, though single readings can be large or run the other way.

Tests used:
[1] = tested on: Zika virus NS2B-NS3 protease (unlinked complex); experiment: Primary screen GU Rhodamine qHTS for Zika virus inhibitors: Unlinked NS2B-NS3 protease assay (AID 1347159); note: nearly all actives have a fitted effect of over 60% in size; note: potency is the fitted concentration of half-maximal effect
Method in brief: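 Unlinked NS2B/NS3, 25 nM; Rhod110 peptide, 1.5 microM; compounds, up to 114 microM. Reaction run 15 min at RT in 10 mM Tris-HCl pH 8.0, 0.01% Tween 20; kinetic fluorescence change fitted with a 4-parameter Hill model.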

[2] = tested on: Zika virus NS2B-NS3 protease (linked construct); experiment: Primary screen NINDS Rhodamine qHTS for Zika virus inhibitors (AID 1347160); note: nearly all actives have a fitted effect of over 55% in size
Method in brief: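 Single-chain NS2B-NS3 protease, 25 nM, pH 8.0; compounds preincubated 15 min. Activity: Rhodamine110 release from 1.5 microM substrate over 15 min, room temperature, data fitted to 4-parameter Hill.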

Compound	Potency [1]	Potency [2]	activity change, negative = inhibition [1]	activity change, negative = inhibition [2]
C[C@@]12C[C@]3(O)O[C@H](O1)[C@]1(COC(=O)c4ccccc4)[C@H]3C[C@@]12O[C@@H]1O[C@H](CO)[C@@H](O)[C@H](O)[C@H]1O	inactive	inactive	–	–
CC(C)(C(=O)NCC(F)(F)C(F)(F)F)C(=O)NC1C(=O)Nc2ccccc2-c2ccccc21 (stereo not drawn)	inactive	inactive	–	–
CC1(CCOC2OC(CO)C(O)C(O)C2O)CCC23OC2(C1)C(O)CC1C(C)(C(=O)O)CCCC13C (stereo not drawn)	inactive	inactive	–	–
C=C1CCC2C(C)(C)C(O)CCC2(C)C1CCC(C)CCOC(C)=O (stereo not drawn)	22.4 µM (active)	inactive	–	–
COc1ccc2[nH]c3c(-c4cccc5ccccc45)nccc3c2c1	inactive	inactive	–	–
CC(C)c1cc(C(=O)N2CC[C@H](NC(=O)C3CC3)C2)n[nH]1	inactive	inactive	–	–
CC(C)/C=C1\NC(=O)C(C(C)C)n2c1nc1c(c2=O)C=CC=CO1 (stereo not drawn)	inactive	inactive	–	–
C1CCC[C@H]2CCCN3CC[C@@H](CCCCCC[C@@H]4CCCN5CC[C@@H](CC1)O[C@@H]45)O[C@@H]23	–	–	-7.05% [at 0.23 µM]	20.2% [at 0.092 µM]
CCC(O)(C(=O)OCc1ccccc1NC(=O)CCC(=O)O)C(C)O (stereo not drawn)	inactive	inactive	–	–
COC(=O)[C@H](O)[C@H]1C(C)(C)[C@H](OC(=O)C(C)C)[C@@]2(O)C(=O)[C@]1(C)C1CC[C@]3(C)C(CC(=O)O[C@H]3c3ccoc3)[C@]13O[C@@H]32 (stereo partly drawn)	inactive	inactive	–	–
COCCOc1ccc(N2CCN(CCn3ncc4c3nc(N)n3nc(-c5ccco5)nc43)CC2)cc1	inactive	inactive	–	–
CC(=O)OC1C(=O)C2(C)C(O)CC3OCC3(OC(C)=O)C2C(OC(=O)c2ccccc2)C2(O)CC(OC(=O)C(O)C(NC(=O)c3ccccc3)c3ccccc3)C(C)=C1C2(C)C (stereo not drawn)	inactive	inactive	–	–
CC(Nc1ncnc2nc[nH]c12)c1cc2cccc(Cl)c2c(=O)n1-c1ccccc1 (stereo not drawn)	inactive	inactive	–	–
O=C(c1cc2c(cc1F)OC(c1ccc(F)cc1)(c1ccc(Cl)cc1Cl)O2)N1CCOCC1 (stereo not drawn)	inactive	inactive	–	–
O=C1NC(=O)C(c2cn(-c3ccccc3)nc2-c2ccc(F)cc2)N1 (stereo not drawn)	inactive	inactive	–	–
O=C(Cc1ccc(-c2ccccc2)cc1)NC1CCC1	inactive	inactive	–	–
CCCCNc1ncc2c(-c3ccc(CN4CCN(C)CC4)cc3)cn(C3CCC(O)CC3)c2n1 (stereo not drawn)	inactive	inactive	–	–
C=C[C@H]1[C@H](O[C@@H]2O[C@H](CO)[C@@H](O)[C@H](O)[C@H]2O)OC=C(C(=O)OC)[C@H]1C[C@@H]1c2cc(O)c(O)cc2CCN1C(C)=O	inactive	inactive	–	–
COCCOc1cnc2ccn([C@H](C)c3nnc4c(F)cc(-c5cnn(C)c5)cn34)c(=O)c2c1	inactive	inactive	–	–
